Records with an inconclusive call do not appear. A number with no mark means an inactive call. Activity calls are given as the source filed them. Calls come from the whole dose curve; as a rule, active = well fitted inhibition curve with a large enough effect; inconclusive = small, poorly fitted or top-dose-only effect; inactive = no such curve, though single readings can be large or run the other way.
target: Luciferin 4-monooxygenase (Photinus pyralis) (UniProt P08659); assay: FLuc inhibitory activity for the follow-up compounds in a biochemical assay with Km concentrations of substrate; settings: purified FLuc, Km substrates, luminescence; series mostly up to 57.5 µM; activity change, negative = inhibition: at the top concentration
Sequence (P08659 whole entry, looked up): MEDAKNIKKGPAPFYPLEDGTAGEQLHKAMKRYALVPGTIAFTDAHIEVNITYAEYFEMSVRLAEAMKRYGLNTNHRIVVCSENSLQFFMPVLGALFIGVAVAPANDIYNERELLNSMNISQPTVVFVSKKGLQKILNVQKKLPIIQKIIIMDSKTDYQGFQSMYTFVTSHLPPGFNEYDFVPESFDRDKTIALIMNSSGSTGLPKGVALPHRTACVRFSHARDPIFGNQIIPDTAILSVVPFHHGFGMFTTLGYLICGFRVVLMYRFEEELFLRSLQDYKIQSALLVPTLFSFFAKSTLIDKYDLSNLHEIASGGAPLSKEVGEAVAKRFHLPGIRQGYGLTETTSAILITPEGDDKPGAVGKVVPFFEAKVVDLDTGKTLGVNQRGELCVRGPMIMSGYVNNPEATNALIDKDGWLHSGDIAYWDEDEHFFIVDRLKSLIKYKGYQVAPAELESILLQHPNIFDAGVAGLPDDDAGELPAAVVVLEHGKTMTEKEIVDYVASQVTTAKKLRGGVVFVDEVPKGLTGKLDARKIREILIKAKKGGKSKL
Description: NCGC Assay Overview: Firefly (Photinus pyralis) luciferase is one of the most commonly used transcriptional reporters. It is considered one of the more dynamically responsive reporters - that is, responsive to changes in reporter transcription - as it requires no post-translational modifications and is enzymatically active directly after protein synthesis (Wood, 1998). With no endogenous expression in mammalian cells and without the requirement of external excitation, it offers very little background signal, thus generally providing excellent signal to background for most assays. Previous profiling work to determine the prevalence of compounds that affect FLuc enzymatic activity (PubChem AID 411) identified that ~3% of the MLSMR library (then at ~72K) inhibited FLuc. […] Of the compounds identified in this profile that inhibited FLuc, 151 compounds were selected for further analysis, in an effort to better understand their mode of inhibiting FLuc. The assay described here confirms the FLuc inhibitory activity of the 151 compounds.
NCGC Assay Protocol Summary: Reagents: 50mM Tris acetate, pH 7.5; 10mM Mg acetate; 10uM D-luciferin (Sigma #L9504); 10uM ATP; 0.01% Tween-20; 0.05% BSA; 10nM P. pyralis luciferase (Sigma #L9506) Control compounds used were two known firefly luciferase inhibitors (3-(5-(3-chlorophenyl)-1,2,4-oxadiazol-3-yl)benzoic acid and 5-(2-fluorophenyl)-3-phenyl-1,2,4-oxadiazole), and DMSO. Three microliters containing firefly luciferase substrates in buffer (final concentrations: 50mM Tris acetate, pH 7.5, 10mM Mg acetate, 0.01% Tween-20, 0.05% BSA, 10uM D-luciferin, and 10uM ATP) are dispensed into each well of a Greiner white, solid-bottom 1536-well format plate using a flying reagent dispenser (FRD). These assay plates were then treated with 23nL of compound or DMSO using a Kalypsys pin tool, which allows for delivery of a 12-point intraplate titration of each compound to the assay plate (quantitative HTS), with a final compound concentrations ranging from approximately ~60uM to 0.3nM. One microliter of firefly luciferase in 500mM Tris-acetate buffer was then delivered by FRD to each well for a final enzyme concentration of 10nM. Luciferase activity was then measured using a ViewLux CCD imager (PerkinElmer), with an average exposure time of 2-30 seconds (2X binning, medium/high gain).

Row | SMILES | Potency | activity change, negative = inhibition [%]
1 | C/C(=N\NC(=O)c1ccccc1NC(=O)c1ccc(Cl)cc1)c1ccncc1 | 0.0116 µM (active) | 
2 | CC(C)c1ccc(C(=O)Nc2ccc(-c3nc4ccccc4s3)c(Cl)c2)cc1 |  | -34.9
3 | Cc1ccc(C(=O)O/N=C(\N)c2ccccn2)cc1 | 0.0291 µM (active) | 
4 | Cn1c(N/N=C/c2cc3ccccc3nc2Cl)nc2ccccc21 | 0.058 µM (active) | 
5 | CCOc1ccc(C(=O)Nc2cccc(C(=O)O)c2)cc1Cl | 0.058 µM (active) | 
6 | COc1cc(OC)cc(C(=O)Nc2ccc(-c3nc4ccccc4s3)c(C)c2)c1 |  | -20.8
7 | O=C(Nc1ccccc1C(=O)O)c1cccc(S(=O)(=O)Nc2ccc(Br)cc2)c1 |  | -10.2
8 | Cc1ccc(S(=O)(=O)N2CCN(C(=O)c3ccccc3-c3nc4ccccc4s3)CC2)c(C)c1 |  | -4.09
9 | O=C(Nc1ccccc1C(=O)O)c1ccc(Cl)c(S(=O)(=O)N2CCOCC2)c1 | 8.19 µM (active) | 
10 | Cc1ccc(C(=O)Nc2ccccc2C(=O)O)cc1S(=O)(=O)N1CCCCCC1 | 1.83 µM (active) | 
11 | COc1ccc2nc(NC(=O)C3CCN(S(=O)(=O)c4cccnc4)CC3)sc2c1 |  | -9.68
12 | O=C(O)c1cccc(NC(=O)c2cccc(S(=O)(=O)N3CCCCC3)c2)c1 | 1.63 µM (active) | 
13 | Cc1ccc(C(=O)Nc2cccc(C(=O)O)c2)cc1S(=O)(=O)N1CCOCC1 | 0.291 µM (active) | 
14 | COc1ccc(C(=O)Nc2ccccc2C(=O)Nc2ccc(C(=O)O)cc2)cc1 | 1.63 µM (active) | 
15 | COc1ccc2nc(NC(=O)c3nc(S(=O)(=O)Cc4ccc(C)cc4)ncc3Cl)sc2c1 |  | -9.87
16 | Cc1ccc(NS(=O)(=O)c2ccc(Cl)c(C(=O)Nc3cccc(C(=O)O)c3)c2)cc1 |  | -10.3
17 | COc1ccc(Br)cc1C(=O)Nc1ccc(C(=O)O)cc1 |  | 0.649
18 | O=C(O)c1cccc(NC(=O)c2ccc(Cl)c(S(=O)(=O)N3CCCCCC3)c2)c1 | 0.058 µM (active) | 
19 | O=C(Nc1ccc(-c2nc3ccccc3s2)cc1)C1=COCCO1 | 0.0919 µM (active) | 
20 | COc1ccc2nc(NC(=O)c3ccc(S(=O)(=O)N4CCCC(C)C4)cc3)sc2c1 (stereo not given) |  | -0.483

Row | SMILES | Potency | activity change, negative = inhibition [%]
21 | COc1ccc(-c2cccc(C(=O)Nc3cccc(C(=O)O)c3)c2)cc1 | 4.61 µM (active) | 
22 | CC(=O)Nc1cccc(C(=O)Nc2ccccc2C(=O)O)c1 | 32.6 µM (active) | 
23 | Cc1c(NC(=O)C(C)(C)C)cccc1-c1nc2ccccc2s1 | 3.26 µM (active) | 
24 | O=C(Nc1ccccc1C(=O)Nc1ccccc1C(=O)O)c1ccccc1 | 16.3 µM (active) | 
25 | Nc1ccccc1-c1nc2ccccc2s1 | 8.19 µM (active) | 
26 | COc1ccc2nc(NC(=O)c3ccccc3C(=O)O)sc2c1 | 18.3 µM (active) | 
27 | O=C(Nc1ccccc1C(=O)O)c1cccc(NC(=O)c2ccco2)c1 | 18.3 µM (active) | 
28 | CCOc1ccc2nc(NC(=O)c3ccccn3)sc2c1 | 0.517 µM (active) | 
29 | Cc1c(NS(C)(=O)=O)cccc1-c1nc2ccccc2s1 | 8.19 µM (active) | 
30 | Cc1c(C)c2ccc(OCC(=O)Nc3ccccn3)c(C)c2oc1=O | 0.0116 µM (active) | 
31 | O=C(Nc1ccc(Cl)cc1-c1nc2ccccc2s1)c1ccco1 |  | -8.61
32 | Cc1ccc(C(=O)O/N=C(\N)c2ccccn2)c(Cl)c1 | 0.0146 µM (active) | 
33 | Cc1ccc(C(=O)Nc2cccc(C(=O)O)c2)cc1S(=O)(=O)N1CCCC1 | 0.058 µM (active) | 
34 | NC(=O)Cc1ccc2sc(-c3ccccc3)nc2c1 | 5.17 µM (active) | 
35 | COc1ccc2nc(NC(=O)c3cccc(S(=O)(=O)N4CCOCC4)c3)sc2c1 | 20.6 µM (active) | 
36 | Cc1ccc(C(=O)Nc2cccc(C(=O)O)c2)cc1S(=O)(=O)N1CCCCC1 | 0.0651 µM (active) | 
37 | O=C(Nc1ccccc1C(=O)O)c1cc(S(=O)(=O)Nc2ccccc2)ccc1Cl |  | -3.72
38 | COc1ccc(C(=O)Nc2nc3ccc(OC)cc3s2)cc1 | 1.83 µM (active) | 
39 | Nc1cccc(-c2nc3ccc(N)cc3s2)c1 | 0.366 µM (active) | 
40 | Cc1ccc2nc(-c3ccc(NC(=O)CN4CCN(C(=O)c5ccco5)CC4)cc3)sc2c1 | 5.8 µM (active) | 
